# Reference: PubChem BioAssay (NCI)
# About 83,000 compounds went through this panel and 20% of them were active in at least one assay; those are over-represented in the sample as a whole.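 Method: cells in 96-well plates; compound added at one concentration; 48 h incubation; percent growth measured; values under 10 scored active.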 Unmarked numbers belong to inactive results. Active and inactive are the calls of the source. Where a SMILES comes first, the peptide text is derived from it. Bridges are numbered along the chain shown (N, C = ends). [ ]: non-standard residue; d: D form. The star is where a group is joined. ξ: configuration not given here. ξNMePhe(4-NMe2) = CNC(Cc1ccc(N(C)C)cc1)C(=O)O; Picolinoyl(3-OH) = O=C(c1ncccc1O)*; ξPip(4-oxo) = O=C1CCNC(C(=O)O)C1; Phg = N[CH](C(=O)O)c1ccccc1; Abu = CC[CH](N)C(=O)O
# Experiments:
# Assay in all cases: NCI-60 one-dose screen, 48 h (100 = growth as untreated, 0 = no growth, -100 = all killed)
# DU-145 prostate = conditions: 10 µM
# K-562 leukemia = conditions: 10 µM
# MALME-3M melanoma = conditions: 10 µM
# MDA-MB-231 breast = conditions: 10 µM
# RXF 393 renal = conditions: 10 µM
# SF-268 CNS = conditions: 10 µM
# SF-295 CNS = conditions: 10 µM
# SF-539 CNS = conditions: 10 µM
# UACC-257 melanoma = conditions: 10 µM
# M14 melanoma = conditions: 10 µM
# HT29 colon = conditions: 10 µM
# SNB-75 CNS = conditions: 10 µM
# SNB-19 CNS = conditions: 10 µM
# U251 CNS = conditions: 10 µM
# PC-3 prostate = conditions: 10 µM
# SK-MEL-5 melanoma = conditions: 10 µM
# LOX IMVI melanoma = conditions: 10 µM
# SK-MEL-28 melanoma = conditions: 10 µM
# HCT-15 colon = conditions: 10 µM
# UACC-62 melanoma = conditions: 10 µM unless noted
Structure (SMILES),growth (DU-145 prostate),growth (K-562 leukemia),growth (MALME-3M melanoma),growth (MDA-MB-231 breast),growth (RXF 393 renal),growth (SF-268 CNS),growth (SF-295 CNS),growth (SF-539 CNS),growth (UACC-257 melanoma),growth (M14 melanoma),growth (HT29 colon),growth (SNB-75 CNS),growth (SNB-19 CNS),growth (U251 CNS),growth (PC-3 prostate),growth (SK-MEL-5 melanoma),growth (LOX IMVI melanoma),growth (SK-MEL-28 melanoma),growth (HCT-15 colon),growth (UACC-62 melanoma)
O=[N+]([O-])c1ccc(Cl)c(S(=O)(=O)O)c1,109%,100%,120%,110%,126%,105%,112%,97.8%,96.6%,107%,138%,85.8%,106%,111%,108%,104%,102%,111%,,
O=S(=O)(O)CC(O)CN1CCN(CCO)CC1 (stereo not drawn),111%,97.4%,114%,119%,105%,109%,119%,111%,97.8%,105%,,102%,115%,106%,81.1%,107%,96.8%,117%,102%,
CCN(CC)C(=O)/C=C(/C)c1ccccc1,117%,107%,111%,108%,96.7%,104%,100%,107%,110%,104%,,93.2%,105%,105%,93.4%,90.1%,98.7%,106%,104%,103%
COc1ccccc1N=Nc1c(O)ccc2cc(S(=O)(=O)O)ccc12,111%,98.1%,109%,93.2%,104%,96.5%,94.2%,103%,95.8%,99.7%,96.7%,69.6%,100%,99.5%,92.6%,103%,100%,111%,,100%
CCOC(=O)C1=C(C)NC(=O)NC1c1cccs1 (stereo not drawn),122%,103%,110%,110%,99.7%,108%,112%,103%,102%,111%,,103%,113%,109%,102%,104%,101%,106%,,115%
CC(=O)c1cc2c(cc1F)C(C)(C)CCC2(C)C,108%,96.2%,123%,103%,113%,95.4%,120%,96.2%,96.3%,98.9%,106%,84.8%,102%,104%,95.6%,102%,96%,107%,,97.1%
CCC1NC(=O)C(NC(=O)c2ncccc2O)C(C)OC(=O)C(c2ccccc2)NC(=O)C2CC(=O)CCN2C(=O)C(Cc2ccc(N(C)C)cc2)N(C)C(=O)C2CCCN2C1=O (stereo not drawn) (tested in a mixture with another compound) ({Picolinoyl(3-OH)}-T[Abu]P[ξNMePhe(4-NMe2)][ξPip(4-oxo)][Phg]; ester 1-C; configuration not given here),46.9%,38.3%,55.4%,58.6%,27.6%,79.8%,20.7%,64.2%,70.6%,,43.6%,45.4%,78.4%,64.9%,55.5%,-21.7% (active),49.2%,,79.3%,50.9%
CC(=O)OCC(=O)[C@@]1(O)CC[C@H]2[C@@H]3CC[C@@H]4C[C@H](O)CC[C@]4(C)[C@H]3C(=O)C[C@@]21C,120%,101%,143%,103%,94.8%,102%,104%,100%,101%,110%,117%,88.6%,111%,102%,95.5%,97.1%,101%,121%,,103%
